Screens deposited in PubChem by National Center for Advancing Translational Sciences (NCATS).
A selection: hits, their analogues and other compounds. The true share with any hit is near 9%.
ALDH1A1 inh: inhibitors of human aldehyde dehydrogenase 1A1 | P00352 | Purified ALDH1A1, NADH fluorescence, propionaldehyde substrate | Potency, µM (series often up to 75.3 µM), actives largely listed as inhibitors | 7.3% of 220,000 active | AID 1030
HPGD inh: HPGD (human) dehydrogenase inhibition. purified HPGD, NADH fluorescence kinetic, PGE2 substrate. Potency, µM, usual class: inhibitors. 4.3% of 150,000 active
Target sequence (P15428 whole entry, looked up): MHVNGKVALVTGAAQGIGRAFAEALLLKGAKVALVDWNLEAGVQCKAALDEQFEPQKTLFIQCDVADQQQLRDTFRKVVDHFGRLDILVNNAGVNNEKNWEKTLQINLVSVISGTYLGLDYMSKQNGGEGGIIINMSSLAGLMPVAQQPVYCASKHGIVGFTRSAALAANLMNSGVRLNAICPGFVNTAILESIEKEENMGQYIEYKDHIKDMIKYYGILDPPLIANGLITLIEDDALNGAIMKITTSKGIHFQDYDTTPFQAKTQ
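20 nM HPGD preincubated 15 min at room temperature with compound in 50 mM Tris-HCl pH 8, 0.01% Tween 20. Started with 1 mM NAD+ and 30 uM prostaglandin E2; NADH fluorescence (360/450 nm) read 5 times over 30-s intervals, last minus first.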
IMPase cell inh: cell-permeable inhibitors of inositol monophosphatase (IMPase) | P97697 | CHO-M1 cells, IP1 accumulation, HTRF TR-FRET ratio | inhibition (IP1 accumulation), % at 46.1 µM | 120,000 tested, under 10 active | AID 901; active = well fitted curve in the direction sought with a large enough effect in the signal ratio, not every such curve was filed as active; inconclusive = small, poorly fitted or top-dose-only effect, or a change in a side signal; inactive = no such curve, though single readings can be large or run the other way; the % refers to the signal ratio;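 also: cells stimulated with carbachol in lithium chloride buffer; higher means more IMPase inhibition seen as more IP1 and lower FRET ratio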
Target sequence (P97697 whole entry, looked up): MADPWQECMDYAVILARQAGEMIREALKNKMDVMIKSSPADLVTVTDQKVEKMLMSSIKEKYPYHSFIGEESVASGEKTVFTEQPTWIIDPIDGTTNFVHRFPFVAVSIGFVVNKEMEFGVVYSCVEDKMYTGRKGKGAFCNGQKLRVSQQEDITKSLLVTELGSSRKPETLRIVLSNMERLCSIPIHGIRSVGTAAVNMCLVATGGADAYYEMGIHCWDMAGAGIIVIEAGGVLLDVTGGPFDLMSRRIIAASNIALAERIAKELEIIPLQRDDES
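CHO-M1 cells (CHO stably expressing M1 receptor), compound up to 46 uM final, stimulated with carbachol (50 uM as added) in buffer with 50mM LiCl, pH 7.4, 30 min at 37C. Cytosolic IP1 read by TR-FRET; AC50 from Hill fits.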
Large screens that a line does not name were inactive. Unless noted, calls follow the shape of the dose curve; as a rule, active = well fitted inhibition curve with a large enough effect (not every such curve was filed as active); inconclusive = small, poorly fitted or top-dose-only effect, or another doubt; inactive = no such curve, though single readings can be large or run the other way.

FC(F)(F)c1nc(-c2cccnc2)ncc1-c1nnnn1-c1ccccc1	none
CCOc1ccc(N(C)S(=O)(=O)c2ccc(C)c(C(=O)OCC(=O)c3c[nH]c4ccccc34)c2)cc1	none (no result: HPGD inh, IMPase cell inh)
CC(/C=N/n1c(C2CCCCC2)n[nH]c1=S)=C\c1ccccc1	HPGD inh inconclusive
O=C(NC1CCCCC1)c1ccc(Cc2nc3ccccc3[nH]2)cc1	none (no result: IMPase cell inh)
COc1ccc2c(CSc3nc4nc(C)cc(C)n4n3)cc(=O)oc2c1	none
Cc1sc2nc(CSc3nc4ccccc4s3)[nH]c(=O)c2c1C	ALDH1A1 inh 7.9µM (no result: HPGD inh, IMPase cell inh)
N#Cc1ccsc1NC(=O)COC(=O)c1cc2ccccc2cc1O	none (no result: IMPase cell inh)
CCCCOc1ccc(C(=O)N/C(=C/c2cccc([N+](=O)[O-])c2)C(=O)O)cc1	ALDH1A1 inh 11µM (no result: HPGD inh, IMPase cell inh)
N#Cc1cnn2ccn(C3OC(CO)C(O)C3O)c12 (stereo unspecified)	none (no result: HPGD inh, IMPase cell inh)
COc1ccc2c(=O)cc(-c3ccc(O)cc3)oc2c1	ALDH1A1 inh inconclusive, HPGD inh inconclusive
O=C(Nc1ccc(NC(=O)c2ccc(Br)cc2)c(Cl)c1)c1ccc(Br)cc1	none (no result: ALDH1A1 inh, HPGD inh)
N#C/C(=C\c1cc([N+](=O)[O-])c(N2CCOCC2)cc1N1CCOCC1)c1nc2ccccc2[nH]1	HPGD inh 14µM
COc1ccc(N=C2SC(CC(=O)Nc3ccc(F)cc3)C(=O)N2Cc2ccco2)cc1 (stereo unspecified)	ALDH1A1 inh 3.55µM (no result: IMPase cell inh)
O=C(O)c1ccc(CSc2nnnn2C2CCCCC2)cc1	ALDH1A1 inh 18µM
C=C(C)CSC1=C(C#N)C(c2ccccc2)CC(=O)N1 (stereo unspecified)	ALDH1A1 inh 6.3µM, HPGD inh 25µM (no result: IMPase cell inh)
CSc1ccc(C(=S)N2CCN(C)CC2)cc1	ALDH1A1 inh 32µM, HPGD inh 28µM
COc1ccc(N2CCN(C(=O)C(C)(C)Oc3ccc(Cl)cc3)CC2)cc1	ALDH1A1 inh 10µM
O=C1CNC(=O)/C(=C/c2ccco2)N1	none (no result: HPGD inh, IMPase cell inh)
Cc1ccc(-c2noc(CCC(=O)NCC3CCCO3)n2)cc1 (stereo unspecified)	HPGD inh 17.8µM
COC(=O)c1ccc(C(NC(=O)OCc2ccccc2)/C(=C/[C@@H](C)C(=O)NCCc2c[nH]c3ccccc23)c2cccnc2)cc1 (stereo partly specified)	none (no result: IMPase cell inh)
O=C1C2C(C(=O)N1/N=C/c1ccc(N3CCCCC3)o1)C1C=CC2C12CC2 (stereo unspecified)	ALDH1A1 inh 8.91µM
Cc1nnc(SCC(=O)Nc2nc(-c3ccc(F)cc3)cs2)[nH]c1=O	none (no result: HPGD inh, IMPase cell inh)
COCCCn1c(SCc2nnc(-c3ccccc3)o2)nc2sc3c(c2c1=O)CCC3	ALDH1A1 inh inconclusive, HPGD inh 14µM
Cc1ccc(C(=O)N/N=C2\CC3CC=CC23)c(C)c1 (stereo unspecified)	none (no result: HPGD inh, IMPase cell inh)
CCOC(=O)c1c(/N=C/c2ccc(O)cc2O)sc2c1CCC2	ALDH1A1 inh inconclusive (no result: IMPase cell inh)
Cc1sc2nc(CSc3n[nH]c(N)n3)[nH]c(=O)c2c1C	none (no result: HPGD inh, IMPase cell inh)
CN(C)C=Nc1ncc2c3ccccc3n(Cc3ccccc3)c2c1C#N	ALDH1A1 inh inconclusive, HPGD inh inconclusive
NC(=O)c1ncc(C(F)(F)F)cc1Oc1cccnc1	none (no result: HPGD inh, IMPase cell inh)
COc1ccc(Cc2n[nH]c(=S)n2C)cc1Br	none (no result: HPGD inh, IMPase cell inh)
CCN1C(=O)c2cccc3c(NC(=O)C4CCCCC4)ccc1c23	ALDH1A1 inh 3.98µM (no result: HPGD inh)
CCCCC(=O)Nc1cccc(-c2cn3ccccc3n2)c1	ALDH1A1 inh 28µM (no result: HPGD inh)
Cc1c(Br)c([N+](=O)[O-])nn1CC(=O)NCc1cccs1	none
COc1ccccc1NC(CC(=O)c1ccccc1)C(=O)OCC(=O)c1ccc(Br)cc1 (stereo unspecified)	ALDH1A1 inh inconclusive (no result: IMPase cell inh)
CCOC(=O)c1ccc(Nc2ncccc2[N+](=O)[O-])cc1	none (no result: HPGD inh, IMPase cell inh)
Cc1nonc1CC(=O)N1CCCC(C(=O)c2ccc(Cl)cc2)C1 (stereo unspecified)	none (no result: HPGD inh, IMPase cell inh)
CN(C)CCCN1C(=O)C(=O)/C(=C(/O)c2ccncc2)C1c1cccnc1 (stereo unspecified)	none
COc1ccc(C(=O)NCc2ccccc2)cc1Br	none
Cc1ccc(CN2CCN(CC3CC4C=CC3C4)CC2)cc1 (stereo unspecified)	ALDH1A1 inh inconclusive
NCC1CCCCC1CC(=O)O (stereo unspecified)	none (no result: IMPase cell inh)
CCn1c(SCc2ccc(C(=O)OC)o2)nc2sc3c(c2c1=O)CCCC3	none
CCc1ccc(-n2c(Cc3ccccc3)n[nH]c2=S)cc1	none (no result: HPGD inh, IMPase cell inh)
COCCN(C(=O)C(F)(F)F)C(C(=O)NC1CCCCC1)c1ccco1 (stereo unspecified)	ALDH1A1 inh 4.74µM
Cc1ccc(S(=O)(=O)N2CCOCC2)cc1NC(=O)COC(=O)CNC(=O)c1ccc(C(C)(C)C)cc1	ALDH1A1 inh 7.9µM (no result: IMPase cell inh)
O=C(O)Cc1sc(-c2ccccc2)nc1-c1ccccc1	IMPase cell inh inconclusive
COC(=O)c1ccc(N/N=C/c2cc([N+](=O)[O-])cc(OC)c2O)cc1	none (no result: HPGD inh, IMPase cell inh)
CCN1C(=O)[C@H]2[C@H]3[C@H](O)[C@H](O)C/C(=N/NC(=O)OCc4ccc(OC)cc4)[C@H]3CC[C@@H]2C1=O	none (no result: HPGD inh, IMPase cell inh)
Cc1ccc(C(=O)OCC(=O)c2ccc(Cl)s2)s1	ALDH1A1 inh inconclusive, HPGD inh 16µM
CCOC(=O)c1c(/N=C/C2C(=O)CC(C)(C)CC2=O)sc2c1CCCC2	ALDH1A1 inh 8.9µM (no result: HPGD inh, IMPase cell inh)
C=CCn1c(SCC(=O)N2CCCCC2)nc(O)cc1=O	HPGD inh 0.316µM
